{"source": "PubChem BioAssay", "note": "Calls of active or inactive are those of the source. How the calls were made is not given here."}
{"target": "Pantothenate synthetase (Mycobacterium tuberculosis (strain ATCC 25618 / H37Rv)) (UniProt P9WIL5)", "sequence (P9WIL5 whole entry, looked up)": "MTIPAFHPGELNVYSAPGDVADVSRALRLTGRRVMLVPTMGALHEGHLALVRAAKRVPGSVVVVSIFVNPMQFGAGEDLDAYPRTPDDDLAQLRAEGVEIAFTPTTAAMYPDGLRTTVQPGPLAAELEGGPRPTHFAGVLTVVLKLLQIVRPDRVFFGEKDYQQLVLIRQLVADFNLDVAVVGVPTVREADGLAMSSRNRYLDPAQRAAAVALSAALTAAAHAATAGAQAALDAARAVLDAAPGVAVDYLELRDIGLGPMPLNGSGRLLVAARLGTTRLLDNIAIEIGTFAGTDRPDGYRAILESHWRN", "experiment": "Recombinant Mtb pantothenate synthetase (PanC) inhibitors, coupled enzyme, confirmatory (AID 375);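 further: 0% = full reaction with vehicle and 100% = no enzyme background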", "conditions": "coupled enzyme assay; at 10 µM, active compounds read high"}
{"molecule": "O=C(c1cccc2ccccc12)N1CCC(N2CCN(c3ccccc3)CC2)CC1", "inhibition": "0% (inactive)"}
{"molecule": "Cc1cc(C)c2oc(=O)cc(CN3CCOCC3)c2c1", "inhibition": "0% (inactive)"}
{"molecule": "CC(C)(C)c1ccc(OCC(=O)O)cc1", "inhibition": "1% (inactive)"}
{"molecule": "Cc1nc(CNS(=O)(=O)c2cc(C)c(C)cc2C)cs1", "inhibition": "1% (inactive)"}
{"molecule": "O=S(=O)(c1ccc2ccccc2c1)N1CCCCC1", "inhibition": "0% (inactive)"}
{"molecule": "CCn1c(=N)n(CC(=O)c2ccco2)c2ccccc21", "inhibition": "0% (inactive)"}
{"molecule": "Cc1cc(NC(=O)COC(=O)c2cccc(S(=O)(=O)N3CCOCC3)c2)no1", "inhibition": "1% (inactive)"}
{"molecule": "O=C(Nc1nccs1)c1cccc(NC(=O)C2CC2)c1", "inhibition": "6% (inactive)"}
{"molecule": "O=P(O)(CN1CCCCCC1)CN1CCCCCC1", "inhibition": "0% (inactive)"}
{"molecule": "Cc1cc(C)n(-c2nc(C)nc3sc4c(c23)CCC(C)C4)n1", "note": "(stereo not drawn)", "inhibition": "0% (inactive)"}
{"molecule": "COc1ccc(N2CCN(Cc3nc4c(c(=O)n(C)c(=O)n4C)n3Cc3ccccc3C)CC2)cc1", "inhibition": "7% (inactive)"}
{"molecule": "CC(=O)N1CCc2cc(S(=O)(=O)NC(CC(C)C)C(=O)N3CCn4c3nc3ccccc34)ccc21", "note": "(stereo not drawn)", "inhibition": "0% (inactive)"}
{"molecule": "CCOc1ccc(NC(=O)CCN2CCN(c3ccccc3)CC2)cc1", "inhibition": "0% (inactive)"}
{"molecule": "Cc1ccc(-c2noc(CCC(=O)N3CCN(c4cccc(C(F)(F)F)c4)CC3)n2)cc1", "inhibition": "0% (inactive)"}
{"molecule": "Cc1cc(-c2ccccc2)nc(SCc2ccc(C(=O)O)o2)n1", "inhibition": "0% (inactive)"}
{"molecule": "CCc1nc2sc(C)c(C)c2c(=O)n1CCO", "inhibition": "7% (inactive)"}
{"molecule": "NC(CO)C(=O)NNCc1ccc(O)c(O)c1O", "note": "(stereo not drawn)", "inhibition": "0% (inactive)"}
{"molecule": "O=C1CC2CS(=O)(=O)CC2N1c1ccc(Oc2ccccc2)cc1", "note": "(stereo not drawn)", "inhibition": "0% (inactive)"}
